Inconclusive results are not listed. Where a call stands in place of a potency, no number is given. Activity calls are given as the source filed them. The call rests on the fitted dose curve; in most records, active means well fitted inhibition curve with a large enough effect; inconclusive means small, poorly fitted or top-dose-only effect; inactive means no such curve, though single readings can be large or run the other way.
What follows are compounds tested against Retinaldehyde dehydrogenase 3 (Homo sapiens) (UniProt P47895) (assay: qHTS for Inhibitors of the Aldehyde Dehydrogenase Family (ALDH1A3) Primary screen (AID 2061315)). Details: ALDH inhibition qHTS; series mostly up to 56 µM.
With `O=C1CCCC2=C1C1(CCSCC1)N=C(Nc1nc3ccccc3o1)N2` the Potency was “inactive”. In the case of `Nc1ccc(-c2ccnc(NCCCNC(=O)c3c(Cl)cccc3Cl)n2)cc1`, the Potency was “inactive”. `Cc1ccc(OCCn2c(CCNC(=O)c3ccc(C(C)(C)C)cc3)nc3ccccc32)cc1` was tested, and the Potency was “inactive”. In the case of `c1csc(CNc2ncnc3cc(-c4ccc5c(c4)OCO5)ccc23)c1`, the Potency was “inactive”. For `COc1ccc(-c2cnc(N3CCC(C(N)=O)CC3)s2)cc1OC`, the Potency was “inactive”. `Cc1cccc(CNc2ccnc(-c3ccc4ccccc4c3)n2)c1` was tested, and the Potency was “inactive”. With `Cc1ccsc1CN(C)c1ncnc2ccc(-c3ccc(CO)o3)cc12` the Potency was “inactive”. For `Cc1cc(C)nc(NC(=S)N2CCN(c3cncs3)CC2)c1`, the Potency was “inactive”. `CCOC(=O)c1nn(-c2ccc(OC)cc2)c(=O)c2c(N)scc12` was tested, and the Potency was “inactive”. For `COc1cc(F)c(S(=O)(=O)N2CCN(S(=O)(=O)c3cccs3)CC2)c(F)c1`, the Potency was “inactive”. In the case of `CC(=O)Nc1sc2c(c1-c1ccc(OC(F)(F)F)cc1)CCNC2`, the Potency was “inactive”. For `Cc1ccnc(NC(=S)N2CCN(c3ccccc3C(F)(F)F)CC2)c1`, the Potency was “inactive”. For `Cc1cc(/C=C/C#N)cc(C)c1Nc1nc(Nc2ccc3n[nH]nc3c2)c2[nH]cnc2n1`, the Potency was “inactive”. In the case of `CCOC(=O)c1ccc(-c2ccc3ncnc(N(C)Cc4ccc(C)o4)c3c2)o1`, the Potency was “inactive”. For `c1cncc(-c2ccc3ncnc(NCc4ccc5c(c4)OCO5)c3c2)c1`, the Potency was “inactive”. `COc1cccc(CNc2ccc(S(=O)(=O)Nc3cccc4ccccc34)cc2)c1O` was tested, and the Potency was “inactive”. With `O=c1c2ccc(-c3cn[nH]c3)cc2nc2sc(Nc3ccc4c(c3)CCC4)nn12` the Potency was “inactive”. With `CC(=O)c1ccc(-c2ccc3ncnc(NCc4ccc(C)o4)c3c2)o1` the Potency was “inactive”. `Cc1ccc(NS(=O)(=O)c2cc3c(cc2-c2ccsc2)NC(=O)CO3)cc1C` was tested, and the Potency was “inactive”. For `Cc1c(P(=S)(c2ccccc2)c2ccccc2)c2ccccc2n1C/C=C/c1ccccc1`, the Potency was “inactive”. With `O=C(OCC#CCNc1nnc(-c2cccc3ccccc23)o1)c1cccs1` the Potency was “inactive”. For `C/C=C/C1=CC2=C(CO1)C(=O)C(C)(OC(=O)c1c(C)cc(O)cc1OC)C(O)C2` (configuration not stated), the Potency was “inactive”.

— PubChem BioAssay (NCATS)
